Among the data in PubChem BioAssay (NCATS) are Potency values, retold here.

Records with an inconclusive call do not appear. A call without a number means that no potency is given here. Activity calls are given as the source filed them. The call rests on the fitted dose curve; in most records, active means well fitted inhibition curve with a large enough effect; inconclusive means small, poorly fitted or top-dose-only effect; inactive means no such curve, though single readings can be large or run the other way.
Potency means the concentration at half of the fitted maximal effect.

For this experiment, the system named is Zika virus NS2B-NS3 protease (linked construct). Briefly: Primary screen NINDS Rhodamine qHTS for Zika virus inhibitors (AID 1347160). Further: nearly all actives have a fitted effect of over 55% in size. To be noted: purified NS2B-NS3 protease, Rhodamine110 substrate fluorescence; series mostly up to 57.1 µM. In outline:
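Percent inhibition, normalized to uninhibited and enzyme-free controls, is fitted to a 4-parameter Hill equation. Fluorescence change comes from a 15-min cleavage of 1.5 microM bis-peptide Rhodamine110 substrate by 25 nM linked NS2B-NS3 at room temperature.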
On the technique in general: In qHTS, concentration-response curves come from the screen itself.
For `COc1cc2nc(-c3ccc(N4CCN(C)CC4)cc3)nc(NCCN3CCOCC3)c2cc1OC`, the Potency result was “inactive”. As to `CC(C)C(=O)Oc1ccc(CO)cc1[C@H](CCN(C(C)C)C(C)C)c1ccccc1`, the Potency entry is “inactive”. Take `Cc1cccc(Nc2nc(-c3ccncc3)cs2)c1`: the Potency result is “inactive”. As for `O=C(Nc1cccc(Br)c1)c1cccc(S(=O)(=O)N2CCCCCC2)c1`, the entry is “inactive”; as for `CCOc1ccc(Nc2nc(-c3c(C)nc4ccccn34)cs2)cc1`, “inactive”; as for `CN(C)C1CCN(C(=O)c2ccc(NC(=O)Nc3nc(N4CCOCC4)nc(N4CCOCC4)n3)cc2)CC1`, “inactive”. As for `COc1cc2ncnc(-n3nc(-c4ccccn4)nc3N)c2cc1OC`, the entry is “inactive”; as for `O=c1cc(-c2ccccc2)oc2cc(O)c(O)c(O)c12`, 17.5 µM (active); as for `O=C(NCc1ccccc1)c1csc(Nc2ccncn2)n1`, “inactive”. As for `O=c1cc(CN2CCOCC2)occ1OCCCCCSc1ccnc2cc(C(F)(F)F)ccc12`, the entry is “inactive”.

Take `C=C1C(=O)[C@@]23C(CC[C@@H]1[C@H]2O)[C@@]12CO[C@]3(O)[C@@H](O)[C@@H]1C(C)(C)CC[C@@H]2O` (some centres undefined): the Potency result was “inactive”. To `Cc1nc(N)sc1-c1ccnc(Nc2ccc(N3CCOCC3)cc2)n1` belongs “inactive”; to `CS(=O)(=O)N(Cc1ccco1)CC(O)Cn1c2ccccc2c2ccccc21` (centres undefined), “inactive”; to `COc1cc2c(cc1OC)CN(CCc1ccc(NC(=O)c3cc(OC)c(OC)cc3NC(=O)c3cnc4ccccc4c3)cc1)CC2`, “inactive”.
